The whole screen tested about 360,000 compounds, of which about 1,300 (0.36%) were called active. Cut-off read from the data, not from the text of the source: active = inhibition above about 19%; inactive = the rest. The sample as a whole holds a higher share of actives than the screen did.
test system: T-cell receptor (TCR); experiment: small molecules blocking TCR binding to CD3 – biochemical, fluorescence, TAMRA-labeled TCR probe, primary screen (AID 651800); settings: at 9.4 µM, active compounds read high;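 note: recombinant mutant TCR 2C K166C tagged with TAMRA read by polarization; 0% = receptor in buffer alone and 100% = receptor with positive control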

Structure (SMILES)	inhibition
CCOC(=O)C1CSCCS(=O)(=O)N1Cc1ccc(Cl)cc1 (stereo unspecified)	-6.78% (inactive)
COC(=O)C1=C(C)NC(=S)NC1c1ccc(OC)cc1 (stereo unspecified)	0.64% (inactive)
O=C(C(=O)N1CCC(CNC(=O)c2cccnc2Cl)CC1)c1cccs1	0.67% (inactive)
CCn1c(=S)[nH]c2cc(S(=O)(=O)N3CCOCC3)ccc21	1.36% (inactive)
COc1cccc2cc(C(N)=O)/c(=N\NC(=O)c3ccccc3)oc12	6.06% (inactive)
COc1cc(OC)cc(C(=O)NCCSCc2ccco2)c1	2.08% (inactive)
Cc1cc2ccccc2n1CCNC(=O)COc1ccc2ccccc2c1	60.3% (active)
C#CCOCCOCCOCCNc1nc(N2CCN(C(=O)C([C@@H](C)CC)n3cc(C(N)COC(=O)C(F)(F)F)nn3)CC2)nc(N2CCN(C(=O)[C@H](Cc3ccc(O)cc3)n3cc(C(N)[C@H](C)CC)nn3)CC2)n1 (stereo partly specified)	1.55% (inactive)
C=CC[C@]12C[C@@]3(O[C@H](c4ccc(C(F)(F)F)cc4)N=C3C[C@H](c3ccc(OC)cc3)[C@H]1C)N(C1CCN(Cc3ccccc3)CC1)C2=O	3.26% (inactive)
C=CCN=C1NC(c2ccccc2)C(C(=O)OC)=C(C)N1Cc1ccc(C(F)(F)F)cc1 (stereo unspecified)	-2.66% (inactive)
C=CCn1c(=O)c(C(=O)NCc2ccc3c(c2)OCO3)c(O)c2ccccc21	4.79% (inactive)
CC(=O)N(C)c1ccc(NC(=O)Nc2cccc3ccccc23)cc1	-3.94% (inactive)
CN(C)CCNC(=O)C(C(=O)c1ccccc1)n1ccccc1=O (stereo unspecified)	27.9% (active)
CNC(=S)NNC(=O)c1oc2nc(-c3ccccc3)cc(-c3ccco3)c2c1N	59.3% (active)
O=C(CCNC(=O)c1ccccc1Cl)NN=Cc1ccco1	-5.52% (inactive)
C[C@@H](CN1C2=NC[C@@H](Cc3ccccc3)N2C[C@H]1Cc1ccc(O)cc1)NC(=O)CCC1CCCCC1	-8.44% (inactive)
CC(c1ccccc1)n1c(NCCCn2ccnc2)nc2c1c(=O)[nH]c(=O)n2C (stereo unspecified)	5.62% (inactive)
COc1ccc(NS(=O)(=O)c2cc(NC(=O)/C=C/c3cc(OC)c(OC)c(OC)c3)ccc2N2CCCCC2)cc1	22.8% (active)
CN(C)c1ccc(/C=N/NC(=O)C(O)c2ccc(Br)cc2)cc1 (stereo unspecified)	4.89% (inactive)
CCCCn1c(=S)[nH]c2cc(S(=O)(=O)N3CCCCC3)ccc21	1.03% (inactive)
COC(=O)c1cc(Oc2ccc(S(=O)(=O)N3CCOCC3)cc2[N+](=O)[O-])cc(C(=O)OC)c1	7.58% (inactive)

Structure (SMILES)	inhibition
Nc1nc(CC(=O)CSc2ccc(Cl)cc2)nc(Nc2ccc(F)cc2)n1	4.84% (inactive)
COC(=O)C1=C(C)N(Cc2ccccc2C(F)(F)F)C(=NCC2CC2)NC1c1cccc(Cl)c1 (stereo unspecified)	5.09% (inactive)
Oc1ccc(N=Cc2c(O)ccc3ccccc23)cc1	44.6% (active)
O=C(c1cc(-c2ccco2)nc2ccccc12)N(Cc1nnc(-c2ccc(Cl)cc2)o1)C1CC1	-2.45% (inactive)
COC(=O)[C@]1(Cc2ccccc2)NC=C(C(=O)c2ccccc2)[C@@H]1c1cccc(OC)c1	-0.52% (inactive)
CCCCCCCCN1C(=O)[C@@H](CC(=O)NCc2ccc(C)o2)C[C@@]2(C(=O)OC)C1=C[C@H](C(C)(C)C)O[C@@H]2C	1.15% (inactive)
C=C1c2c(Cl)ccc(O)c2C(O)=C2C(=O)[C@]3(O)C(O)=C(C(N)=O)C(=O)[C@@H](N(C)C)[C@@H]3[C@@H](O)C12 (stereo partly specified)	33.5% (active)
Cc1nn(Cc2ccc(Cl)cc2)c(Cl)c1/C=N/NC(=O)CNc1ccccc1F	4.16% (inactive)
CC(C)CC1NC(=O)c2cc(Cl)ccc2-n2c1nc1ccccc1c2=O (stereo unspecified)	3.77% (inactive)
CN(C)c1ccc(N/C=C/C(=O)C(F)(F)F)cc1	20.8% (active)
CC(C)C[C@H](NC(=O)CC1CCCC1)C(=O)N1CCC[C@H]1C(=O)NCc1ccccc1	-0.62% (inactive)
Cc1nn(C)cc1N1C(=O)c2cccc3c(N)ccc(c23)C1=O	38% (active)
CN(C)C(=O)c1cccn(Cc2cccc(C(F)(F)F)c2)c1=O	4.33% (inactive)
CC1(C)OC(=O)C2=C(CC(CCc3ccccc3)OC2c2ccc(Cl)cc2)O1 (stereo unspecified)	0.34% (inactive)
CCOc1cc(/C=N/NC(=O)c2cccc(S(=O)(=O)N3CCOCC3)c2)ccc1OCC(=O)N(C)C	-6.38% (inactive)
O=C(Nn1c(SCc2ccc([N+](=O)[O-])cc2)nc2ccccc2c1=O)c1ccc(F)cc1	4.61% (inactive)
Nc1ncnc2c1ncn2[C@@H]1O[C@H](C(=O)N[C@@H](CCc2ccccc2)C(=O)NCC(=O)N2CCOCC2)[C@@H](O)[C@H]1O	10.8% (inactive)
CC[C@H](NC(=O)[C@H](Cc1ccccc1)NC(=O)[C@H]1O[C@@H](n2cnc3c(=O)[nH]c(N)nc32)[C@H](O)[C@@H]1O)c1ccccc1	1.67% (inactive)
COCCCNC(=S)NNC(=O)C(O)(c1ccccc1)c1ccccc1	24.9% (active)
COc1ccccc1C(=O)NCC(=O)OCC(=O)NNC(=O)c1ccc(Br)cc1	7.36% (inactive)
CN(C)CCNC(=O)Cc1ccc([N+](=O)[O-])cc1	6.84% (inactive)

Structure (SMILES)	inhibition
CC(=O)c1ccc(S(=O)(=O)NCC2CCN(C(=O)C(=O)c3cccs3)CC2)cc1	-11.4% (inactive)
Nc1[nH]c(C(=O)c2ccc(Br)cc2)c(-c2ccc3c(c2)OCO3)c1C(=O)NCCc1c[nH]c2ccccc12	-5.65% (inactive)
COC(=O)C1=C(C)N(Cc2ccc(C(F)(F)F)cc2)C(=NCc2ccccc2)NC1c1ccccc1C(F)(F)F (stereo unspecified)	-1.22% (inactive)
COc1ccc(N2CCN(C(=O)COc3ccc4c(C)cc(=O)oc4c3)CC2)cc1	4.22% (inactive)
C[C@@H]1ON(C)[C@H]2C[C@H]3c4cc(N5CCOCC5)ccc4CCN3C[C@@H]12	7.02% (inactive)
COc1ccc(C(=O)NNc2cc(C)nc(NNC(=O)c3ccc(OC)cc3)n2)cc1	19.4% (active)
O=c1ccc2c(-c3ccccc3S(=O)(=O)O)c3ccc(O)c(O)c3oc-2c1O	33.4% (active)
O=S(=O)(O)c1cc2onnc2c2ccccc12	28.6% (active)
COC(=O)C1=C(C(=O)OC)C2C=C(C(C)C)C1C(=O)C2(C)O (stereo unspecified)	-5.88% (inactive)
CNC(=S)NNC(=O)c1ccc(N(C)C)cc1	5.64% (inactive)
CC1(C)CC(=O)C=C(NCCN2CCNCC2)C1	5.49% (inactive)
COCCNC(=O)Nc1ccc2nc(-c3ccco3)c(-c3ccco3)nc2c1	48% (active)
CC(=NNC(N)=O)c1ccc(Cl)c(-n2cccc2)c1	-1.93% (inactive)
O=C(NNC1=NCCC1)c1cccc(S(=O)(=O)N2CCCCC2)c1	-7.2% (inactive)
O=C1C(Cc2ccc(O)cc2)NC(=S)N1Cc1ccccc1 (stereo unspecified)	25.9% (active)
COc1ccc(-c2ccccc2C2Cc3nnccc3CN2C(=O)Nc2ccccc2)cc1 (stereo unspecified)	-1.6% (inactive)
Cc1cc(=O)n2[nH]c(-c3sccc3-n3c(C)ccc3C)cc2n1	-6.69% (inactive)
NC1=CC(=O)C(=O)c2cccnc21	23.6% (active)
O=C1Nc2ccccc2C1=NN=Cc1ccco1	4.85% (inactive)
COc1cccc(-c2cc(CNC(=O)[C@@H](Cc3ccccc3)NC(=O)[C@H]3O[C@@H](n4cnc(C(N)=O)n4)[C@H](O)[C@@H]3O)no2)c1	0.79% (inactive)
CC1CCN(C(=O)c2ncn3c2C(=O)N[C@@H](C)C3)CC1	3.49% (inactive)

Structure (SMILES)	inhibition
CC1CCN(c2ccc(S(=O)(=O)Nc3cc(C(=O)O)cc(C(=O)O)c3)cc2[N+](=O)[O-])CC1	2.91% (inactive)
Cc1c(CC(=O)N2CCN(C(=O)C3COc4ccccc4O3)CC2)c(=O)oc2c(O)c(O)ccc12 (stereo unspecified)	82.2% (active)
C=CCn1c(=O)c(C(=O)Nc2ncccc2O)c(O)c2ccccc21	29.1% (active)
O=C(NNC(=O)c1cc(S(=O)(=O)N2CCCCC2)ccc1Cl)c1ccccc1O	16.6% (inactive)
O=[N+]([O-])c1ccc(C=Nc2ccc(Cl)cc2Cl)s1	-1.69% (inactive)
CCOC(=O)N1CCN(C(=O)C[C@H]2C[C@@]3(C(=O)OC)C(=C[C@H](C4CCCC4)O[C@@H]3C)N(Cc3ccccc3)C2=O)CC1	8.81% (inactive)
COC(=O)C1=C(C)N(Cc2ccccc2C(F)(F)F)C(=NCc2ccc(OC)cc2)NC1c1cccc(C(F)(F)F)c1 (stereo unspecified)	6.08% (inactive)
Cc1ccc(C)c(NC(=O)CN(C)C(=O)COc2ccc3ccccc3c2)c1	-2.17% (inactive)
Cc1ccc(NC(=O)C(=O)NCc2ccc(/C=N/NC(=O)c3c(C)nc4cc(C)ccn34)o2)cc1	5.69% (inactive)
CCCCc1ccc(NC(=O)CN2C(=O)NC(Cc3ccccc3)C2=O)cc1 (stereo unspecified)	-0.34% (inactive)
CC(=O)N/N=C(\C)c1ccc(Br)cc1Br	2.37% (inactive)
Cc1cccc(C(=O)Nc2ccc(C(=O)/C=C/c3cccs3)cc2)c1	19.4% (active)
CC(=O)C1=C(C)N(Cc2ccccc2)C(=S)NC1c1cccc(Br)c1 (stereo unspecified)	-1.04% (inactive)
COCCNC(=O)COc1ccc(N(C)S(=O)(=O)c2ccc3ccccc3c2)cc1	-0.41% (inactive)
N#Cc1cccc(C(=O)NCC2CCN(C(=O)C(=O)c3cc4ccccc4o3)CC2)c1	0.99% (inactive)
COc1cccc(NC(=O)N(C)C[C@@H]2OCc3cn(nn3)CCCC(=O)N([C@@H](C)CO)C[C@H]2C)c1	-4.37% (inactive)
O=S(=O)(c1cccs1)N1CCCc2nc(-c3ccc(Br)cc3)ccc21	3.53% (inactive)
COc1ccccc1C(=O)N1O[C@]23C=C[C@]14C[C@@H](O)CC[C@]4(C)C2CC[C@]1(C)[C@@H]([C@H](C)/C=C/[C@H](C)C(C)C)CC[C@H]13 (stereo partly specified)	-1.2% (inactive)

Reference: PubChem BioAssay AID651800 (The Scripps Research Institute Molecular Screening Center, 2012)
